Assay results: PubChem BioAssay (NCI)
The panel holds about 83,000 compounds, 20% with a hit somewhere; the sample as a whole holds those more often.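 Interpretation: 100, growth as untreated; towards 0, rising growth inhibition; 0, no net growth; 0 to -100, cell death. Compounds scoring below 10 were considered active.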 The source made the active and inactive calls.

What was measured:
Test in all cases: NCI-60 one-dose screen, 48 h (100 = growth as untreated, 0 = no growth, -100 = all killed)
Details in all cases: 10 µM unless noted
DU-145 prostate = tested on: DU-145 prostate
K-562 leukemia = tested on: K-562 leukemia
MALME-3M melanoma = tested on: MALME-3M melanoma
MDA-MB-231 breast = tested on: MDA-MB-231 breast
RXF 393 renal = tested on: RXF 393 renal
SF-268 CNS = tested on: SF-268 CNS
SF-295 CNS = tested on: SF-295 CNS
SF-539 CNS = tested on: SF-539 CNS
UACC-257 melanoma = tested on: UACC-257 melanoma
M14 melanoma = tested on: M14 melanoma

SMILES	growth (DU-145 prostate)	growth (K-562 leukemia)	growth (MALME-3M melanoma)	growth (MDA-MB-231 breast)	growth (RXF 393 renal)	growth (SF-268 CNS)	growth (SF-295 CNS)	growth (SF-539 CNS)	growth (UACC-257 melanoma)	growth (M14 melanoma)
COc1ccccc1/C=C(/C(=O)c1ccccc1)c1ccccc1	110% (inactive)	86.6% (inactive)	135% (inactive)	98.6% (inactive)	105% (inactive)	97.8% (inactive)	104% (inactive)	106% (inactive)	93.4% (inactive)	101% (inactive)
COc1ccc(-c2nn(-c3ccccc3)cc2/C=C/C(=O)OCc2cn(-c3ccc(F)c(Cl)c3)nn2)cc1	97.2% (inactive)	69.7% (inactive)	59% (inactive)	56.9% (inactive)	68.4% (inactive)	77.4% (inactive)	97.3% (inactive)	98.7% (inactive)	92.9% (inactive)	97.6% (inactive)
O=C1C[C@H](Sc2nc(-c3ccc(F)cc3)cc(C(F)(F)F)n2)[C@H]2CO[C@@H]1O2	89.9% (inactive)	53.3% (inactive)	89.1% (inactive)	96.2% (inactive)	96.6% (inactive)	101% (inactive)	109% (inactive)	103% (inactive)	104% (inactive)	97.8% (inactive)
Cc1ccc(-c2nc(/C=N/Nc3cc(C)nc4ccc(Br)cc34)c(C)o2)cc1	-33.3% (active)	-33.2% (active)	-82% (active)	-91.9% (active)	-94.1% (active)	-59.4% (active)	85.7% (inactive)	71.3% (inactive)	97% (inactive)	-50.2% (active)
NS(=O)(=O)N(c1cc(C(F)(F)F)cc(C(F)(F)F)c1)C1CCN(Cc2ccc(F)cc2)CC1	99% (inactive)	26.1% (inactive)	29% (inactive)	67.7% (inactive)	41.7% (inactive)	79.9% (inactive)	81.6% (inactive)	83.1% (inactive)	62.1% (inactive)	46.6% (inactive)
CCCCCCCCCc1cc(CN2CCCCC2)c(O)c(CN2CCCCC2)c1	66.4% (inactive)	31.8% (inactive)	75.1% (inactive)	30.9% (inactive)	78.3% (inactive)	71.7% (inactive)	64.6% (inactive)	60.9% (inactive)	58.8% (inactive)	68.3% (inactive)
Nc1cc(-c2nc3sccn3c2-c2ccnc(NCCCNS(=O)(=O)c3ccc(F)cc3)n2)ccc1F	58.6% (inactive)	26.8% (inactive)	37.1% (inactive)	62.5% (inactive)	52.1% (inactive)	62% (inactive)	67.5% (inactive)	73.2% (inactive)	57.9% (inactive)	31% (inactive)
O=C(Nc1ccc(Oc2ccc(F)cc2)c(Cl)c1)c1cccnc1	87% (inactive)	50.9% (inactive)	103% (inactive)	93.7% (inactive)	90.2% (inactive)	95% (inactive)	86% (inactive)	94.4% (inactive)	91.4% (inactive)	97.3% (inactive)
O=C(O)c1cn(C2CC2)c2cc(N3CCN(Cc4nc5c(cnn5-c5ccc([N+](=O)[O-])cc5)c(=O)[nH]4)CC3)c(F)cc2c1=O	110% (inactive)	92.6% (inactive)	98.1% (inactive)	92.4% (inactive)	107% (inactive)	96.4% (inactive)	105% (inactive)	97.8% (inactive)	106% (inactive)	102% (inactive)
COc1cccc(-c2nc3sccn3c2-c2ccnc(NCCCNS(=O)(=O)c3ccccc3)c2)c1	42.2% (inactive)	13.9% (inactive)	50.8% (inactive)	58.8% (inactive)	63.7% (inactive)	49.9% (inactive)	28.6% (inactive)	73.1% (inactive)	50.9% (inactive)	38% (inactive)
COc1ccc(Cl)cc1Nc1nc(C(F)(F)F)ccc1C(=O)N/N=C/c1cccnc1	53.7% (inactive)	36.1% (inactive)	42.6% (inactive)	49.3% (inactive)	60.9% (inactive)	48.9% (inactive)	81.6% (inactive)	45.9% (inactive)	72.7% (inactive)	52.9% (inactive)
CCN(CC)CC(O)CNc1c2ccc([N+](=O)[O-])cc2nc2cc(OC)c(OC)cc12 (stereo not given)	-29.9% (active)	3.2% (active)	-82% (active)	-71.9% (active)	-43.4% (active)	-35.2% (active)	-8.54% (active)	-35.7% (active)	-33.5% (active)	-56.7% (active)
Cc1ccc2c(c1)C(=O)c1c-2c(OCCCN(C)C)nc2ccccc12	34.3% (inactive)	-59.4% (active)	-71.7% (active)	-22.7% (active)	30.1% (inactive)	30.8% (inactive)	60% (inactive)	14.4% (inactive)	69.5% (inactive)	-82.2% (active)
CN1CCN(Cc2ccc(NC(=O)c3[nH]ncc3Nc3ncnc4[nH]ccc34)cc2)CC1	3.78% (active)	5.62% (active)	-23.3% (active)	0.311% (active)	-70.2% (active)	-6.72% (active)	9.36% (active)	-65% (active)	15.7% (inactive)	0.163% (active)
CCN(CC)CC#CCOC(=O)[C@]1(C)CCC[C@@]2(C)[C@H]1CC(C=O)=C1C=C(C(C)C)CC[C@@H]12	90.1% (inactive)	20.7% (inactive)	82.3% (inactive)	76% (inactive)	61.2% (inactive)	75.8% (inactive)	71.8% (inactive)	49.1% (inactive)	85.4% (inactive)	56.4% (inactive)
O=C1CCc2c(sc3[nH]c(=S)n(Cc4ccccc4)c(=O)c23)C1	64.1% (inactive)	11.5% (inactive)	69% (inactive)	16.5% (inactive)	20.8% (inactive)	19.4% (inactive)	-13.9% (active)	-12.6% (active)	29.1% (inactive)	18.9% (inactive)
COCCCN=C(N)c1ccc(NC(=O)c2ccc(C(=O)Nc3ccc(C(N)=NCCCOC)cc3)cc2)cc1	148% (inactive)	66.8% (inactive)	75.5% (inactive)	112% (inactive)	142% (inactive)	103% (inactive)	93.7% (inactive)	98.5% (inactive)	121% (inactive)	80.3% (inactive)
CN[C@@]12CC3(C=CC(=O)C=C3)O[C@]1(Cc1ccc(OC)cc1)N(C)C(=O)N2	101% (inactive)	13.1% (inactive)	107% (inactive)	110% (inactive)	50.7% (inactive)	96.7% (inactive)	109% (inactive)	45.3% (inactive)	78.8% (inactive)	63% (inactive)
CCN(CC)CCCC(C)Nc1ccnc2c(OC)cccc12 (stereo not given)	120% (inactive)	121% (inactive)	142% (inactive)	107% (inactive)	135% (inactive)	124% (inactive)	109% (inactive)	116% (inactive)	113% (inactive)	108% (inactive)
O=C(CN1CCN(c2cc3c(cc2F)c(=O)c(C(=O)O)cn3C2CC2)CC1)Nc1cc(=O)[nH]c(=O)[nH]1	112% (inactive)	103% (inactive)	95.3% (inactive)	102% (inactive)	94.4% (inactive)	100% (inactive)	86.8% (inactive)	96.6% (inactive)	103% (inactive)	89.2% (inactive)
COc1ccc(S(=O)(=O)NCCCNc2nccc(-c3c(-c4cccc(N)c4)nc4sccn34)n2)cc1	92.1% (inactive)	69.7% (inactive)	103% (inactive)	-61.7% (active)	96.1% (inactive)	87.6% (inactive)	102% (inactive)	101% (inactive)	113% (inactive)	80.8% (inactive)
CC(=O)OC1Oc2cc(C)c(C)cc2-c2oc(=O)c(-c3cc4ccc(N(C)C)cc4oc3=O)cc21 (stereo not given)	85.8% (inactive)	11.4% (inactive)	68.1% (inactive)	75.8% (inactive)	45.9% (inactive)	84.8% (inactive)	54.9% (inactive)	81.4% (inactive)	73.4% (inactive)	86.7% (inactive)
COC1/C=C\OC2(C)Oc3c(C)c(O)c4c(O)c(c(CN(C)CCO)c(O)c4c3C2=O)NC(=O)/C(C)=C\C=C/C(C)C(O)C(C)C(O)C(C)C(OC(C)=O)C1C (stereo not given)	116% (inactive)	92.3% (inactive)	84.2% (inactive)	108% (inactive)	98.5% (inactive)	97.3% (inactive)	113% (inactive)	91.1% (inactive)	105% (inactive)	105% (inactive)
C=C1C(=O)O[C@H]2[C@H]1CC/C(Cn1cc(Cn3ccc4ccccc43)nn1)=C\CC[C@@]1(C)O[C@@H]21	18.1% (inactive)	-16.5% (active)	-54.5% (active)	-24.8% (active)	-22.9% (active)	39.9% (inactive)	76.2% (inactive)	-62.8% (active)	41.3% (inactive)	14.4% (inactive)
